This is a sample that favours compounds with a hit; in the whole collection about 3.6% have one here.
mHTT CaM bind: mHTT-calmodulin interaction abrogation; AlphaScreen His-mHTT/GST-CaM binding, luminescence; inhibition, % at 15 µM; hit rate 3.6% among 190,000; AID 1671202
Pf apPOL inh: Pf-apPOL DNA polymerase inhibition; Recombinant Pf-apPOL, molecular beacon fluorescence, 1.5 h; inhibition, % at 10 µM; hit rate 0.25% among 210,000
Hits are given with their value. Cut-off read from the data, not from the text of the source: active = inhibition above about 50%; inactive = the rest.

O=C(NCc1ccccn1)c1ccc(Cn2nnc3ccsc3c2=O)cc1 was read as mHTT CaM bind inactive and Pf apPOL inh inactive.
Screening C=C(C)CN(CC)C(=O)C1CCN(CC2CC=CCC2)CC1 (stereo not drawn) returned mHTT CaM bind inactive and Pf apPOL inh inactive.
`COC(=O)Oc1c(Cl)cc2oc(=O)sc2c1Br` gave mHTT CaM bind 93 and Pf apPOL inh inactive.
COc1ccccc1C1CC(c2ccc(C)cc2)Nc2nc(N)nn21 (stereo not drawn) was read as mHTT CaM bind inactive and Pf apPOL inh inactive.
Screening Cc1ccc2nc(/C(C#N)=C/C=C/c3ccco3)[nH]c2c1 returned mHTT CaM bind 67 and Pf apPOL inh inactive.
For COc1ccc(N(CC(=O)Nc2ccc(Br)c(C)c2)S(C)(=O)=O)c(OC)c1 the results were mHTT CaM bind 54 and Pf apPOL inh inactive.
Screening O=C1C(=Cc2ccco2)Oc2c1ccc(O)c2CN1CCCC1 returned mHTT CaM bind inactive and Pf apPOL inh inactive.
`O=S(=O)(O)c1ccc(O)c2ncccc12` gave mHTT CaM bind 100.3 and Pf apPOL inh inactive.
For CCOc1cccc(C(Nc2ccccn2)c2ccc3ccc(C)nc3c2O)c1 (stereo not drawn) the results were mHTT CaM bind 59 and Pf apPOL inh inactive.
Screening O=C(NCCc1ccccc1)C1CCN(Cc2ccccc2)CC1 returned mHTT CaM bind inactive and Pf apPOL inh inactive.
Cc1cccc(C(=O)NC(Nc2cccc([N+](=O)[O-])c2)C(Cl)(Cl)Cl)c1 (stereo not drawn) was read as mHTT CaM bind inactive and Pf apPOL inh inactive.
For COc1ccc(C=C2Oc3c(ccc4c3CN(Cc3ccco3)CO4)C2=O)c(OC)c1 the results were mHTT CaM bind 68 and Pf apPOL inh inactive.
CCC(=O)NCc1nc2c(n1CC)CN(C(=O)c1ccccc1OC)CC2 was read as mHTT CaM bind inactive and Pf apPOL inh inactive.
Screening COc1ccc(Cl)cc1-c1ccc(/C=C2\SC(=N)N(c3nonc3NC(C)=O)C2=O)o1 returned mHTT CaM bind inactive and Pf apPOL inh inactive.
`COC(=O)COc1ccc2c(c1)OC(=Cc1cccnc1)C2=O` gave mHTT CaM bind inactive and Pf apPOL inh inactive.
O=C(Nc1ccc(Cl)cc1F)C1Oc2ccccc2NC1=O (stereo not drawn) was read as mHTT CaM bind inactive and Pf apPOL inh inactive.
COc1ccc(NS(=O)(=O)c2ccc(NS(=O)(=O)c3ccc(OC)cc3)cc2)cc1 was read as mHTT CaM bind inactive and Pf apPOL inh inactive.
Cc1cccc(N=Cc2cc(I)cc(I)c2O)c1 was read as mHTT CaM bind inactive and Pf apPOL inh inactive.
For N#CC1=C(N)N(c2ccccc2)C2=C(C(=O)CCC2)C1c1ccsc1 (stereo not drawn) the results were mHTT CaM bind inactive and Pf apPOL inh inactive.
COc1ccc(NC(=O)Cn2ccc3c(=O)[nH]ccc32)cc1Cl was read as mHTT CaM bind inactive and Pf apPOL inh 78.
Cc1ccc(CN2CCc3nc(Nc4ccc5c(c4)OCO5)ncc3C2)cc1 was read as mHTT CaM bind inactive and Pf apPOL inh inactive.
For Cc1ccc(-c2cncc(C(=O)Nc3ccc4c(c3)OCCO4)c2)cc1 the results were mHTT CaM bind 54 and Pf apPOL inh inactive.
Screening CC(C(=O)Nc1cc(Cl)ccc1C#N)n1nc(-c2ccc(F)cc2)ccc1=O (stereo not drawn) returned mHTT CaM bind inactive and Pf apPOL inh inactive.
For O=C(CSc1n[nH]c(-c2ccncc2)n1)NC(=O)Nc1ccccc1 the results were Pf apPOL inh inactive.
COc1ccc(OC)c(Nc2nc(-c3c(C)nc4ncccn34)cs2)c1 was read as mHTT CaM bind 81.5 and Pf apPOL inh inactive.
`COc1cc(/C=C2/C(=O)N(c3ccccc3)N=C2C)cc(Br)c1O` gave mHTT CaM bind 55 and Pf apPOL inh inactive.
Screening O=C(CCC(=O)NC1CCCCCC1)Nc1nc(-c2cc3cc(Cl)ccc3oc2=O)cs1 returned mHTT CaM bind inactive and Pf apPOL inh inactive.
For Cc1ccc(-n2cc(C(=O)N3CCN(c4ccccc4)CC3)c3ccccc3c2=O)cc1C the results were mHTT CaM bind 74 and Pf apPOL inh inactive.
Screening CCN1c2cc(C)ccc2-n2cccc2C12CCN(C(=O)c1ccccc1OC)CC2 returned mHTT CaM bind inactive and Pf apPOL inh inactive.
CN1CCN(C(=O)c2cnn(-c3ccccc3)c2NC(=O)c2ccc(F)cc2)CC1 was read as mHTT CaM bind inactive and Pf apPOL inh inactive.
`Cc1cc(C)c2c3c([nH]c2c1)CCC(NC(=O)C1CCCC1)C3` (stereo not drawn) gave mHTT CaM bind inactive and Pf apPOL inh inactive.
`O=C(C1CCN(c2nnc(-c3ccccc3)o2)CC1)N1CCCCC1` gave mHTT CaM bind inactive and Pf apPOL inh inactive.
Screening COc1ccccc1NC(=O)N1CCC(c2cc(-c3cccc(C)c3)n[nH]2)CC1 returned mHTT CaM bind inactive and Pf apPOL inh inactive.
O=C(CN1CCC2(CC1)N=C(c1cccc(Cl)c1)C(=O)N2)Nc1cccc(Cl)c1 was read as mHTT CaM bind inactive and Pf apPOL inh inactive.
Screening O=C(O)c1cccc2c1NC(c1ccccc1[N+](=O)[O-])C1CC=CC21 (stereo not drawn) returned mHTT CaM bind 92 and Pf apPOL inh inactive.
COc1ccc(CCNC(=O)CN2N=C(c3ccc(Cl)cc3)CCC2=O)cc1OC was read as mHTT CaM bind inactive and Pf apPOL inh inactive.
For Cn1cc(CCNS(=O)(=O)c2cccc3cccnc23)c2cccnc21 the results were mHTT CaM bind inactive and Pf apPOL inh inactive.
COc1nccnc1N1CCC(N(C)C(=O)NCc2cccc(F)c2)C1 (stereo not drawn) was read as mHTT CaM bind inactive and Pf apPOL inh inactive.
`Cc1cc(C)nc(-n2nc(C)cc2N)n1` gave mHTT CaM bind inactive and Pf apPOL inh inactive.
Screening CN(C)CCNC(=O)C1CCN(Cc2cc3ccccc3n2Cc2ccccc2)CC1 returned mHTT CaM bind 100 and Pf apPOL inh inactive.
For COc1ccc(NC(=O)CN(c2ccc(Cl)cc2C)S(C)(=O)=O)c(OC)c1 the results were mHTT CaM bind inactive and Pf apPOL inh inactive.
Screening O=C1NC(=Nc2ccc(F)cc2)S/C1=C/c1ccc(O)c(O)c1 returned mHTT CaM bind 57 and Pf apPOL inh inactive.
For COc1ccccc1-n1cnc2cc(NCc3ccc(Cl)cc3)ccc21 the results were mHTT CaM bind 80 and Pf apPOL inh inactive.
`CC(C)NC(=O)ON=C(N)CSc1nccn1C` gave Pf apPOL inh inactive.
For Cc1ccc(F)cc1S(=O)(=O)N1CCN(c2nc3ccncc3n(C)c2=O)CC1 the results were mHTT CaM bind inactive and Pf apPOL inh inactive.
O=c1sc2ccccc2c(Nc2ccc([N+](=O)[O-])cc2)c1[N+](=O)[O-] was read as mHTT CaM bind inactive.
CCOc1ccc2noc3c2c1C(=O)c1ccccc1-3 was read as mHTT CaM bind inactive and Pf apPOL inh inactive.
For O=C1C(=C(c2ccccc2)c2ccccc2)C(=O)c2ccccc21 the results were mHTT CaM bind 61 and Pf apPOL inh inactive.
For CC1=CCC2C(=O)N(c3ccc(OCC(=O)c4ccc(F)cc4)cc3)C(=O)C2C1 (stereo not drawn) the results were mHTT CaM bind inactive and Pf apPOL inh inactive.

Source: PubChem BioAssay (University of Kansas High Throughput Screening Laboratory)
